Screening data as filed in PubChem.
Rows were chosen to be rich in hits. Some 19% of all compounds tested hit in one or more screens of this group.
TDP1 cell CPT: DT40-hTDP1 cell growth loss with CPT; chicken DT40 Tdp1-/-;hTDP1 cells + 20 nM CPT, ATP luminescence, 48 h; Potency, µM (series often up to 46.2 µM), most hits filed as inhibitors; actives 12% (n = 420,000); AID 686979; also: nearly all actives have a fitted effect of over 55% in size
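Cell growth measured by CellTiter-Glo luminescence after a minimum 48 h, 37 C compound exposure with 20 nM CPT in Tdp1-knockout DT40 cells stably expressing hTDP1, seeded 400/well; qHTS titration format.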
RORg inh: inhibitors of mouse ROR gamma transcriptional activity; P51450; Drosophila S2 Gal4-RORgamma UAS-luciferase reporter, 20 h; Potency, µM (doses to about 53.6 µM), hits mostly inhibitors; actives 5.4% (n = 310,000); also: nearly all actives have a fitted effect of over 60% in size
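Drosophila S2 cells stably expressing Gal4-DBD/mouse RORγ fusion under metallothionein promoter plus UAS-luciferase; compound 1 h, then 700 uM CuSO4 induction for 20 h at ambient temperature; inhibition read as reduced luminescence.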
TDP1 inh: blocks human tyrosyl-DNA phosphodiesterase 1 | recombinant TDP1, AlphaScreen DNA substrate cleavage | Potency, µM (top dose mostly 130 µM), hits mostly inhibitors | actives 0.28% (n = 350,000); also: nearly all actives have a fitted effect of over 40% in size
Target sequence (Q9NUW8 whole entry, looked up): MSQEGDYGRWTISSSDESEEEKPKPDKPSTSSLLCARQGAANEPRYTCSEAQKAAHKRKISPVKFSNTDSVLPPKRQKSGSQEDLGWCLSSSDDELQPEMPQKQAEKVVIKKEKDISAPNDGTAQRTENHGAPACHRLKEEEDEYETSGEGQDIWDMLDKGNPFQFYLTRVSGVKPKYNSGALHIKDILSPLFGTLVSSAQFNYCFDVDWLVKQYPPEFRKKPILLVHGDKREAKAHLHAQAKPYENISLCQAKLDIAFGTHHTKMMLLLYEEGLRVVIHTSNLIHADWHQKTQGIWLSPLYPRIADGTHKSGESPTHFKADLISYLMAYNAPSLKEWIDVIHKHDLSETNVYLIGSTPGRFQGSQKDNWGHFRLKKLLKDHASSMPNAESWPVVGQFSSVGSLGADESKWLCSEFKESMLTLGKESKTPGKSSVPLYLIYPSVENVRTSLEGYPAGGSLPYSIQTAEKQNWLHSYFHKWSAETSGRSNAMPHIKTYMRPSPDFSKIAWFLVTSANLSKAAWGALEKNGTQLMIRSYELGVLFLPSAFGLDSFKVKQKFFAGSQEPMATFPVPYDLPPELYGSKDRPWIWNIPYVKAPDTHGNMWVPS
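Tdp1 1 nM final; 15 min RT w/ cpd; substrate 15 nM, 5 min; beads 10 ug/ml, 10 min; AlphaScreen read. Neg ctrl: no enzyme.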
TDP1 cell noCPT: qHTS for Inhibitors of human tyrosyl-DNA phosphodiesterase 1 (TDP1): qHTS in cells in absence of CPT | DT40 Tdp1-/- hTDP1 cells, no CPT, ATP luminescence, 48 h | Potency, µM (titrated, usually from 46.2 µM), actives largely listed as inhibitors | actives 15% (n = 420,000) | AID 686978, 2013; also: nearly all actives have a fitted effect of over 55% in size
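Cells were dispensed at 400 per well, compounds added by pin tool, plates incubated ≥48 hr at 37 °C, then CellTiter-Glo added for 30 min at room temperature before luminescence reading. Line: DT40 Tdp1-/- complemented with hTDP1; camptothecin omitted.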
Gal4-VP16 FLuc: inhibits Gal4-VP16 luciferase reporter, ROR gamma counter-screen; Drosophila S2 Gal4-VP16 UAS-luciferase, luminescence, 20 h; Potency, µM (series often up to 53.6 µM), actives largely listed as inhibitors; AID 2546; actives 3.5% (n = 310,000);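 also: Gal4-VP16 expression switched on by copper sulfate through the metallothionein promoter; nearly all actives have a fitted effect of over 50% in size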
Of the large screens only hits and unclear results are named; the others gave an inactive call. Calls follow the shape of the dose curve; as a rule, active = well fitted curve in the direction sought with a large enough effect; inconclusive = small, poorly fitted or top-dose-only effect, or another doubt; inactive = no such curve, though single readings can be large; an effect the other way counts as inactive or inconclusive.

CCC(C(=O)NCCC(C)C)N(C(=O)Cn1nnc(-c2ccc(C)cc2)n1)c1cccc(O)c1 (centres undefined)	TDP1 cell CPT inconclusive, TDP1 cell noCPT 16.4µM (no result: RORg inh, Gal4-VP16 FLuc)
OCCC1CN(Cc2ccccc2OC2CCCC2)CCN1Cc1ccsc1 (centres undefined)	TDP1 cell CPT inconclusive, TDP1 cell noCPT 15µM
COc1ccccc1CCNC(=O)c1cc2ccccn2n1	TDP1 cell CPT inconclusive, TDP1 cell noCPT inconclusive (no result: RORg inh, Gal4-VP16 FLuc)
COc1ccc(CCN=Cc2c(C)[nH]n(-c3ccc([N+](=O)[O-])cc3)c2=O)cc1OC	none
Cc1c(C(=O)OCC2CCCCC2)[nH]c2c1C(=O)CC(c1ccc(F)cc1)C2 (centres undefined)	TDP1 cell CPT inconclusive, TDP1 cell noCPT inconclusive (no result: RORg inh, Gal4-VP16 FLuc)
O=[N+]([O-])c1ccccc1S(=O)(=O)NC1CCCCCCC1	RORg inh inconclusive, TDP1 cell noCPT 16µM (no result: TDP1 inh)
COc1ccccc1NC(=O)Nc1ccc(NC(=O)c2ccccc2O)cc1	TDP1 cell noCPT 29µM (no result: TDP1 inh)
Cc1cccc(NC(=O)CCS(=O)(=O)c2cccc3nsnc23)c1C	TDP1 cell noCPT inconclusive
O=C(CN1C(=O)NC(Cc2c[nH]c3ccccc23)C1=O)NC1CC1 (centres undefined)	none (no result: TDP1 inh)
CN(C)C(=O)c1cn(-c2ccccc2)c(=O)c2ccccc12	none
CC(C)c1ccc(NC(=O)C(Cc2ccccc2)n2cccc2)cc1 (centres undefined)	TDP1 cell CPT 21µM, TDP1 cell noCPT 16µM (no result: RORg inh, Gal4-VP16 FLuc)
COc1ccc(OCC(O)Cn2c(Nc3ccccc3)nc3c2c(=O)n(C)c(=O)n3C)cc1 (centres undefined)	Gal4-VP16 FLuc inconclusive
Clc1nssc1=Nc1nncs1	TDP1 cell CPT 5.8µM, TDP1 cell noCPT 7.3µM (no result: RORg inh, Gal4-VP16 FLuc)
Cc1ccc2c(c1)C=CC(C)(C)S2=O (centres undefined)	none
CCOC(=O)/C(C#N)=C1\C(=O)N(Cc2ccccc2)c2ccccc21	TDP1 cell CPT 9.2µM, TDP1 cell noCPT 9.2µM (no result: TDP1 inh)
OC(CN1CCN(Cc2ccc3c(c2)OCO3)CC1)c1c[nH]c2ccccc12 (centres undefined)	TDP1 cell CPT 12µM, TDP1 cell noCPT inconclusive
O=[N+]([O-])c1ccc(N2CCN(Cc3ccccc3)CC2)c(S(=O)(=O)N2CCOCC2)c1	RORg inh inconclusive, TDP1 cell noCPT inconclusive
COc1ccc(NC(=O)c2ccc(OCC3CCCO3)cc2)cc1Cl (centres undefined)	TDP1 cell noCPT inconclusive (no result: RORg inh, Gal4-VP16 FLuc)
COc1ccccc1N1CCN(C(=O)c2sc3nc(-c4ccccc4)cn3c2C)CC1	TDP1 cell CPT 16µM, TDP1 cell noCPT 18µM
CCOc1nc(NCCO)nc(Nc2cc(Cl)ccc2OC)n1	TDP1 cell CPT inconclusive, TDP1 cell noCPT inconclusive
S=C(Nc1ccccc1)Nc1ccccc1-n1cccc1	RORg inh 4.5µM, Gal4-VP16 FLuc 16µM
Cc1ccc(C(=O)N/C(=C/c2ccc(N(C)C)cc2)C(=O)NCC2CCCO2)cc1 (centres undefined)	RORg inh inconclusive
CC(C)CCN1C(Nc2ccccc2)=NC[C@@H]1CC(C)C	TDP1 cell CPT 14.6µM, TDP1 cell noCPT inconclusive (no result: TDP1 inh)
COc1ccccc1-c1noc(CSc2nc3ccc(C)cc3[nH]2)n1	TDP1 cell CPT inconclusive, TDP1 cell noCPT 16µM (no result: RORg inh, Gal4-VP16 FLuc)
CC1=C(C(=O)N(C(C)C)C(C)C)CC(CC(=O)NCc2cccs2)C(=O)N1Cc1ccc(C(C)(C)C)cc1 (centres undefined)	TDP1 cell CPT inconclusive, TDP1 cell noCPT 23µM (no result: RORg inh, TDP1 inh, Gal4-VP16 FLuc)
Cc1cc(C)cc(-n2c(SCC(=O)NCc3ccc4c(c3)OCO4)nc3ccccc3c2=O)c1	TDP1 cell CPT 7.3µM, TDP1 cell noCPT 18µM
C/C(=N\NC(=O)c1ccc(Cl)cc1)c1cccc(NC(=O)C(C)C)c1	RORg inh 11.2µM
Cc1ccc(-n2c(Cc3ccccc3)nnc2SCc2nc(-c3cccs3)no2)cc1C	TDP1 cell CPT inconclusive, TDP1 cell noCPT 23µM (no result: RORg inh, Gal4-VP16 FLuc)
Cc1cc2ccccc2n1CCNC(=O)C(C)Oc1ccccc1 (centres undefined)	TDP1 cell CPT 23µM, RORg inh 7.1µM, Gal4-VP16 FLuc inconclusive
CC(=O)Oc1cccc(C2=CC(=O)CC(C)(C)C2=O)c1	none (no result: RORg inh, TDP1 inh, Gal4-VP16 FLuc)
OCCC1CN(Cc2cccc3nonc23)CCN1Cc1ccsc1 (centres undefined)	none
C(=C\c1ccco1)/C1=NN(c2ccccc2)C(c2ccco2)C1 (centres undefined)	TDP1 cell CPT inconclusive, RORg inh inconclusive, TDP1 inh inconclusive, TDP1 cell noCPT 23µM, Gal4-VP16 FLuc inconclusive
CCn1c(Cn2nnc(-c3ccccc3)n2)nnc1SCC(=O)N1CCOCC1	none
O=C1COc2ccc(S(=O)(=O)N3CCc4ccccc43)cc2N1	TDP1 cell CPT inconclusive, RORg inh inconclusive
Cc1ccc(S(=O)(=O)N2CCN(Cc3nc4ccc(C)cc4o3)CC2)cc1	TDP1 cell noCPT inconclusive (no result: RORg inh, Gal4-VP16 FLuc)
Cc1ccc(CN2CCN(C(=O)CCC(=O)Nc3nnc(C(C)C)s3)CC2)c(C)c1	TDP1 cell CPT inconclusive, TDP1 cell noCPT inconclusive
Cc1ccc(OCc2nnc(-c3ccccc3)o2)cc1	none (no result: RORg inh, Gal4-VP16 FLuc)
CCN(CC)/C(Sc1ccccc1)=C(/C(Cl)=C(Cl)Cl)[N+](=O)[O-]	TDP1 cell CPT 21µM, TDP1 cell noCPT inconclusive
CC[N+](CC)(CC#Cc1ccccc1)CC(=O)c1ccc(Cl)cc1	TDP1 cell CPT 5.8µM, TDP1 cell noCPT 5.8µM, Gal4-VP16 FLuc inconclusive
Cc1ccc(-c2nc(NC(=O)CSc3cc(C)c4ccccc4n3)ns2)cc1	TDP1 cell CPT 13µM, TDP1 cell noCPT 16µM
N#C/C(=C\c1ccc[nH]1)C(=O)NC1CC1	none
Nc1nnc(SCCCOc2ccc(F)cc2)s1	Gal4-VP16 FLuc inconclusive
COc1ccc2sc(NC(=O)c3ccco3)nc2c1	TDP1 cell CPT inconclusive, RORg inh 10µM, Gal4-VP16 FLuc inconclusive
Cc1cccc(NC(=S)NCc2ccccc2Cl)c1C	TDP1 cell CPT inconclusive, RORg inh 5µM, TDP1 cell noCPT inconclusive, Gal4-VP16 FLuc 4µM
COc1ccc(Cl)cc1NC(=O)CN(C)C(=O)c1ccc2c(c1)OCCO2	TDP1 cell noCPT inconclusive (no result: RORg inh, Gal4-VP16 FLuc)
COc1ccc(CNC(=O)c2c(C)oc3c2C(=O)c2ccccc2C3=O)cc1	TDP1 cell CPT 8.2µM, TDP1 cell noCPT 10µM
Cc1ccc(-c2noc(-c3cc(-c4ccc(F)cc4)n[nH]3)n2)cc1	TDP1 cell noCPT inconclusive (no result: RORg inh, Gal4-VP16 FLuc)
COc1ccc(C(=O)OCC(=O)Nc2ccc3c(c2)OCO3)cc1S(=O)(=O)N1CCOCC1	none (no result: RORg inh, Gal4-VP16 FLuc)
COCCNC(=O)c1cccc(NS(=O)(=O)c2cccc3cccnc23)c1	none
CCNC(=S)NC(=NCc1cccnc1)Nc1nc(C)cc(C)n1	RORg inh 11µM, TDP1 cell noCPT inconclusive, Gal4-VP16 FLuc inconclusive (no result: TDP1 inh)
Cc1cc(N2CCOCC2)nc2ccc(NC(=O)CCC(=O)N3CCN(c4ccccc4)CC3)cc12	TDP1 cell CPT inconclusive, TDP1 cell noCPT inconclusive
